# Measured values taken from PubChem BioAssay AID540351 (The Scripps Research Institute Molecular Screening Center, 2011).
# Values without a mark were called inactive. No rule for the calls is given here.
# Tested on: Imidazoline I2
# Assay: selectivity profiling over binding targets, CYP450 – biochemical, Ricerca HitProfilingScreen, selectivity assay for S1P3 agonist project, profiling panel (AID 540351)
# Conditions: Ricerca receptor/enzyme binding panel plus CYP450, Central, at 30 µM, active compounds read high
compound,measurement,value
O=C(c1cc(C2CC2)on1)N(C1CCCCC1)C1CCCCC1,inhibition,23%
